Assay outcomes deposited in PubChem by several laboratories.
LGR2 antag: blocks bursicon-induced cAMP signaling via Drosophila LGR2 | HEK293 LGR2, CRE-luciferase, bursicon-stimulated, 4 h | inhibition, % at 9.99 µM | hit rate 0.35% among 380,000;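 active = drop in luminescence signal, shown as inhibition above about 50% in the replicate tests, limit read from the data, passing the limit was not always enough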;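 note: agonist challenge used bursicon conditioned medium at about half maximal strength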
HSP90 refold inh: HSP90 refolding inhibition in rabbit reticulocyte lysate. hit rate 0.91% among 290,000. inhibition, % at 5.6 µM. AID 1789. luciferase refolding luminescence, 3 h;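 active = inhibition above the screen-wide mean plus 3 SD, computed separately per campaign, cut at about 16% in these data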;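 note: 0% = DMSO wells and 100% = 60 µM geldanamycin wells; inhibitors lower the luminescence because luciferase stays unfolded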
Peg3 promoter: inhibitors of Peg3 promoter; HeLa PEG-Prom luciferase reporter, luminescence, overnight; inhibition, % at 20 µM; hit rate 1.7% among 360,000;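 active = inhibition of at least 50% at 20 µM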
Mdm2-MdmX inh: human Mdm2/MdmX binding inhibition; O15151+Q00987; SaOS-2 split-luciferase Mdm2/MdmX complementation, luminescence; inhibition, % at 8 µM; hit rate 3% among 330,000; AID 485346;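 active = inhibition of at least 50% at 8 µM in the primary screen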
Target sequence (O15151 whole entry, looked up): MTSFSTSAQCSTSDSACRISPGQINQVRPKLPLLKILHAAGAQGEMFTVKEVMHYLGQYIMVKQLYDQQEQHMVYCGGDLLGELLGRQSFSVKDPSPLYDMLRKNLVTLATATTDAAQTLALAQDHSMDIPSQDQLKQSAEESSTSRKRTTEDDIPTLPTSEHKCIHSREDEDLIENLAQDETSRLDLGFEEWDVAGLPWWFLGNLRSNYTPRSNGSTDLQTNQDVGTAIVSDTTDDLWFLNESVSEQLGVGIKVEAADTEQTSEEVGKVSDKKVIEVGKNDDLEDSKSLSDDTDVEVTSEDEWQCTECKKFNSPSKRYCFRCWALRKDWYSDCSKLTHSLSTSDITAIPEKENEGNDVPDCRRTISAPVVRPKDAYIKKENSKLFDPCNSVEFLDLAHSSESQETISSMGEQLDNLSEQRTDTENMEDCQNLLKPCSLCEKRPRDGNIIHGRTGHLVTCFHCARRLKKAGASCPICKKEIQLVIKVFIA
Target sequence (Q00987 whole entry, looked up): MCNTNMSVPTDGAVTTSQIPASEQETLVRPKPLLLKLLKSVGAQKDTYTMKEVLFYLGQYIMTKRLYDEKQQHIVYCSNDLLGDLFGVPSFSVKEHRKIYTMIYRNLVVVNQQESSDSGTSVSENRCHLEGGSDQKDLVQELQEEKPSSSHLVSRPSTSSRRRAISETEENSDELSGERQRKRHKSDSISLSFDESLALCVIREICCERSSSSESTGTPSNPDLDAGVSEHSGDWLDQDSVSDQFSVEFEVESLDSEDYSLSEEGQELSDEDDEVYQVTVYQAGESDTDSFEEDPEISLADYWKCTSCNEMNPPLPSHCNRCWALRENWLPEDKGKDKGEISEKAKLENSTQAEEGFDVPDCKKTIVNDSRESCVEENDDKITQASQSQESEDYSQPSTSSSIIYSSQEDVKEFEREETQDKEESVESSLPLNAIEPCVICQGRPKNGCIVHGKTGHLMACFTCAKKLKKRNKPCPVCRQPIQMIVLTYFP
KKLEB cytotox: CF airway cell cytotoxicity counter-screen. KKLEB CF airway cells viability, ATPlite luminescence, overnight; hits give low values; cells stimulated with P. aeruginosa culture filtrate. activity change (cytotoxicity), % at 5 µM. hit rate 0.36% among 360,000;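 active = corrected activity change at or below -50% at 5 µM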
CF NFkB inh: inhibitors of cystic fibrosis induced NF-kB; KKLEB NF-kB-GFP reporter, PAF-induced, GFP fluorescence overnight; AID 588850; inhibition, % at 5 µM; hit rate 0.86% among 360,000;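 active = at least 50% inhibition at 5 µM, scaled per plate between neutral and stimulator controls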;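 note: PAF is a Pseudomonas aeruginosa culture filtrate used as stimulus; plate controls were PAF-stimulated DMSO wells for no effect and unstimulated DMSO wells for full effect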
Mdm2-MdmX conf: confirmation of human Mdm2/MdmX interaction inhibitors. Mdm2-MdmX binding, luminescent assay. shares compounds with Mdm2-MdmX inh. hit rate 55% among 10,000. AID 489028. inhibition, % at 8 µM; in the data active = inhibition above about 40%
Full FLuc ctr: full-length luciferase inhibition in Mdm2/MdmX counter-screen; shares compounds with Mdm2-MdmX inh; SaOS-2 full-length luciferase counterscreen, luminescence; inhibition, % at 8 µM; hit rate 77% among 6,200;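 active = mean inhibition at 8 µM reaching about 37%, which flags the compound as non-specific, limit read from the data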;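 note: p53-null SaOS-2 cells with luciferase driven by a doxycycline-inducible promoter; compound on cells about two nights before reading with doxycycline added after day one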
The depositor's hits bear a star; / = no result given. An excerpt weighted towards active compounds, which were near 3.6% of everything screened.

SMILES	LGR2 antag	HSP90 refold inh	Peg3 promoter	Mdm2-MdmX inh	KKLEB cytotox	CF NFkB inh	Mdm2-MdmX conf	others
COc1ccccc1CNC(=O)C1=C(C)C(=O)OC12CCC(C)CC2 (stereo not drawn)	6.6	-0.7	14.0	12.3	-1.5	-3.1	/
CN(C)CCN(C(=O)/C=C/c1cccs1)c1nc2ccc(Br)cc2s1	8.1	2.1	18.3	27.1	-22.4	26.0	/
C[C@@H]1CN([C@@H](C)CO)C(=O)c2cc(Br)cnc2O[C@@H]1CN(C)C(=O)Nc1ccccc1	11.9	/	/	/	/	/	/
Brc1ccc(C2=Nn3c(nnc3-c3n[nH]c4c3CCC4)SC2)cc1	/	-1.1	18.1	80.2*	8.3	-62.3	79.5*	Full FLuc ctr=72.5*
Cc1ccc2[nH]c(=O)c3cc(C(=O)N(CCCOC(C)C)Cc4ccco4)sc3c2c1	5.7	-2.1	13.4	69.0*	-29.1	36.6	25.2
c1ccc2c(Nc3ccc4c(c3)OCCO4)c3c(nc2c1)CCCC3	26.3	-0.3	16.9	70.1*	-22.2	18.0	58.8*	Full FLuc ctr=85.0*
CCNC(=O)C[C@H]1CC[C@@H]2[C@H](COC[C@@H](O)CN2C(=O)c2cc(Cl)cc(Cl)c2)O1	13.2	/	/	/	/	/	/
CCCNC(=O)c1nnsc1S(=O)(=O)c1ccc(Cl)cc1	96.2*	-3.2	101.1*	96.4*	-47.6	88.9*	100.2*	Full FLuc ctr=50.8*
CN(C)CCN(C(=O)/C=C/c1cccs1)c1nc2c(F)cc(F)cc2s1	28.1	-0.3	105.8*	69.4*	-30.7	31.8	41.9*	Full FLuc ctr=28.9
CC(=O)Nc1ccc(NC(=O)CSc2nnnn2-c2ccc3c(c2)OCCO3)cc1	2.5	2.9	26.5	51.5*	0.2	-5.1	3.6
COc1ccc(/C=N\NC(=O)c2ccccc2F)cc1COc1ccc(F)cc1	-11.0	3.4	4.2	30.7	-4.3	3.5	/
CO[C@@H]1CN(C)C(=O)c2cc(NC(=O)c3ccc(F)cc3)ccc2OC[C@H](C)N(C(=O)c2ccc(F)cc2)C[C@@H]1C	3.4	/	/	/	/	/	/
COCC(=O)N1C[C@H]2[C@@H](c3ccccc31)[C@@H](CO)N2C(=O)C1CC1	5.3	/	/	/	/	/	/
COc1ccc(C(CC(=O)c2ccc(C)cc2)C(C#N)C#N)cc1OC (stereo not drawn)	53.5*	-3.2	93.0*	55.7*	-88.8*	102.5*	44.2*	Full FLuc ctr=47.0*
C=C1C(=O)O[C@@H]2C[C@@H](C)[C@@H]3C=CC(=O)[C@@]3(C)[C@@H](OC(C)=O)[C@H]12	102.7*	/	/	100.3*	/	/	99.6*	Full FLuc ctr=51.3*
COc1cccc(-c2nc(Oc3cc(C)cc(C)c3)c3ccccc3n2)c1O	/	4.1	/	64.5*	/	/	29.9
CC(C)NC(=O)N(C)C[C@H]1Oc2ccc(NC(=O)Nc3ccccc3)cc2C(=O)N([C@@H](C)CO)C[C@H]1C	-26.4	/	/	/	/	/	/
CSc1ccc(COC(=O)c2cc([N+](=O)[O-])ccc2N2CCOCC2)cc1	-32.6	/	-9.8	61.4*	-24.5	35.0	77.2*	Full FLuc ctr=113.3*
Cc1ccc2sc(NNC(=O)c3cc(-c4cccs4)nc4ccccc34)nc2c1C	/	-2.6	/	/	/	/	/
COC(=O)c1ccc(NC(=O)Nc2ccc3c(c2)OCO3)cc1	-47.5	-1.4	-317.1	-26.9	2.7	16.8	/
CC(C)CCn1c(=O)c2ccccc2n2c(CCC(=O)NC3CCN(Cc4ccccc4)CC3)nnc12	6.5	-3.5	-3.7	76.6*	4.2	-19.7	57.8*	Full FLuc ctr=49.0*
C[C@H](CO)N1C[C@H](C)[C@H](CN(C)S(C)(=O)=O)Oc2c(NS(C)(=O)=O)cccc2C1=O	-7.4	/	/	/	/	/	/
Cc1ccc(NC(=O)c2cc3ccccc3oc2=O)cc1S(=O)(=O)N(C)C	/	38.4*	77.3*	89.0*	-19.8	-1.2	94.0*	Full FLuc ctr=25.9
COCC(=O)Nc1ccc2c(c1)C(=O)N(C)C[C@@H](OC)[C@@H](C)CN(C)[C@@H](C)CO2	-3.8	/	/	/	/	/	/
COC(=O)CSc1ccccc1C(=O)OC	5.1	-4.0	-1.4	18.1	6.6	-1.9	/
SMILES	LGR2 antag	HSP90 refold inh	Peg3 promoter	Mdm2-MdmX inh	KKLEB cytotox	CF NFkB inh	Mdm2-MdmX conf	others
COCCNC(=O)C[C@H]1CC[C@H]2[C@@H](COc3ccc(NC(=O)Cc4ccccc4)cc3C(=O)N2C)O1	-13.8	/	/	/	/	/	/
NC(=O)c1cccc(Nc2nc(C(N)CCc3ccccc3)cs2)n1 (stereo not drawn)	-22.8	/	0.6	/	-17.8	9.1	/
Cc1nnc2ccc(-c3ccc(NS(=O)(=O)c4ccccc4F)cc3)nn12	-11.0	/	-12.3	17.7	9.0	-33.6	/
O=C(CN1CCOCC1)NC[C@@H]1N[C@@H](CO)[C@H]1c1ccc(-c2ccccc2)cc1	-5.4	/	/	/	/	/	/
COc1cccc(N2CCN(C(=O)c3[nH]c(C)c(C(C)=O)c3C)CC2)c1	/	1.1	19.0	53.8*	-2.1	-1.6	68.2*	Full FLuc ctr=41.8*
CC(=O)SC1CC2=CC(=O)CCC2(C)C2CCC3(C)C(CCC34CCC(=O)O4)C12 (stereo not drawn)	34.3	-2.9	22.2	50.6*	-12.6	35.8	47.9*	Full FLuc ctr=96.4*
Cc1ccc(Nc2nnc(SCC(=O)c3c(N)n(C4CC4)c(=O)[nH]c3=O)s2)cc1C	-17.4	/	-98.3	70.5*	-22.9	9.2	4.0
CCOc1ccc(NC(=O)C(Cc2ccccc2)N2C(=O)c3cccc4cccc(c34)C2=O)cc1 (stereo not drawn)	-8.4	-1.2	17.8	50.2*	-28.2	16.8	47.2*	Full FLuc ctr=97.7*
Fc1ccc(NC(=S)Nc2ccc(F)c(Cl)c2)cc1Cl	/	3.8	12.2	64.5*	-4.5	7.3	28.4
COC(=O)COc1ccc(/C=N/NC(=O)c2ccc(N(Cc3ccccc3)S(C)(=O)=O)cc2)cc1	21.1	0.0	4.4	61.2*	-9.7	-4.4	21.9
CCn1c(=O)c(C(=O)NCCCO)c(O)c2ccccc21	/	1.4	19.2	78.5*	0.1	1.0	41.2*	Full FLuc ctr=58.1*
COc1ccccc1-c1cnc2c(c1)C(=O)N([C@@H](C)CO)C[C@@H](C)[C@@H](CN(C)Cc1ccc(F)cc1)O2	6.2	/	/	/	/	/	/
O=C(C[C@@H]1C[C@H]2c3cc(NC(=O)C4CCC4)ccc3O[C@H]2[C@H](CO)O1)NCc1cccc(F)c1	6.6	/	/	/	/	/	/
COc1ccc(OC)c(NC(=O)c2oc3ccccc3c2NC(=O)C2CC2)c1	0.5	0.8	8.7	57.9*	6.6	-7.8	17.6
CCO[C@@H]1OC(C(=O)NCc2nc3ccccc3[nH]2)=C[C@H](C2CC2)[C@H]1CCCO	-12.4	2.5	8.2	31.7	11.6	21.6	/
O=C(CSc1nc2ccccc2c(=O)n1CCCN1CCOCC1)Nc1ccc(F)c(Cl)c1	1.9	/	18.3	52.4*	-4.7	-0.5	19.0
CC(=O)Nc1cccc(C(=O)/C=C/c2ccc(C)cc2)c1	/	12.7	96.9*	57.3*	-8.3	36.3	51.7*	Full FLuc ctr=54.4*
